From the supplement of paper PMC11577813, “Eurasian spruce bark beetle detects lanierone using a highly expressed specialist odorant receptor, present in several functional sensillum types” (BMC Biology, 2024)
± gives the standard deviation of the averaged measurements.

Tested on: (4S)-cis-verbenol A-neuron OSN class
Test: net action potential response of A-neuron (blank-subtracted) (spikes/s (Hz)); higher = stronger excitation
Conditions: 10 µg on filter paper; neuron: A neuron (large spike amplitude)
Protocol: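 Single sensillum recordings from antennal olfactory sensilla of live adult Ips typographus. Each compound was 10 µg in paraffin oil on filter paper, delivered as a 0.5 s puff. Net response = spikes in the first 0.5 s of response minus the 0.5 s pre-stimulus count, doubled to give Hz, with blank response subtracted. Values are for the large-spike A-neuron class of each of seven sensillum types that co-house the lanierone B-neuron; N = 1-4 sensilla, averaged.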

Row | SMILES | net action potential response
1 | C=CCc1ccc(OC)cc1 [Estragole] | -2 ± 3.5
2 | Cc1ccccc1 [Toluene] | 1.33 ± 6.4
3 | O=Cc1ccccc1 [Benzaldehyde] | 2 ± 6
